Reference: PubChem BioAssay (Tox21)
Inconclusive results are not listed. The source made the active and inactive calls. Unless noted, calls follow the shape of the full dose curve.

What was measured:
[1] = qHTS assay to identify small molecule antagonists of the vitamin D receptor (VDR) signaling pathway - cell viability counter screen (AID 743225; active = well fitted curve in the direction sought with a large enough effect in the repeat runs; an effect the other way counts as inactive or inconclusive; also: nearly all actives have a fitted effect of over 50% in size)
How it was run: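 Viability counter screen run in the same wells as the beta-lactamase reporter assay: HEK 293T VDR-UAS-bla cells, 16 h compound exposure at 37C with 3 nM (final) 1-alpha,25-dihydroxyvitamin D3. CellTiter-Glo luminescence, 30 min, room temperature.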

[2] = qHTS assay to identify small molecule agonists of the NFkB signaling pathway - cell viability counter screen (AID 1159515); also: series mostly up to about 61 µM; nearly all actives have a fitted effect of over 55% in size
How it was run: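 Counter screen run alongside the NFkB-bla agonist assay: ME-180 reporter cells exposed to compounds for 5 hr, then lysed with CellTiter-Glo in the same wells. Luminescence, read after 30 min, reflects viable cells.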

[3] = qHTS assay to identify small molecule agonists of the endoplasmic reticulum stress response signaling pathway (AID 1159516; active = well fitted activation curve with a large enough effect in the signal ratio in the repeat runs, not every such curve was filed as active; the % refers to the signal ratio; also: potency is read from the fitted curve at half-maximal effect)
How it was run: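 For this screen, HeLa cells stably carrying beta-lactamase under the ER stress response element received test compounds, positive controls or DMSO for 5 hr at 37 C; B/G FRET substrate was then added and dual-wavelength emission recorded.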

[4] = qHTS assay to identify small molecule agonists of the endoplasmic reticulum stress response signaling pathway - cell viability counter screen (AID 1159517); also: series mostly up to about 61 µM; nearly all actives have a fitted effect of over 50% in size
How it was run: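 In parallel with the ESRE reporter read, cytotoxicity was scored by CellTiter-Glo luminescence (30 min, room temperature) on HeLa ESRE-bla cells dosed for 5 hr.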

[5] = biological target: Nuclear receptor ROR-gamma (Homo sapiens) (UniProt P51449); test: qHTS assay to identify small molecule antagonists of the retinoid-related orphan receptor gamma (ROR-gamma) signaling pathway (AID 1159521; active = well fitted curve in the direction sought with a large enough effect in the repeat runs; an effect the other way counts as inactive or inconclusive;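 also: CHO cells with doxycycline inducible ROR-gamma driving an RORE luciferase reporter; top concentration of the series differs between compounds; nearly all actives have a fitted effect of over 50% in size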)
How it was run: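 Luminescence readout (ONE-Glo, 30 min RT) after 16 h doxycycline induction; loss of signal scored as antagonism. CHO cells with TET-inducible RORγ and RORE-LUC reporter; compounds added 2 h before 1 uM final doxycycline.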

[6] = qHTS assay to identify small molecule agonists of the AP-1 signaling pathway - cell viability counter screen (AID 1159525); also: nearly all actives have a fitted effect of over 55% in size
How it was run: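 Same-well cytotoxicity counter screen of the Tox21 10K library in ME-180 cells. The readout is ATP-dependent luminescence after 5 h compound treatment. Data are normalised to DMSO and tetra n-octyl ammonium bromide controls.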

[7] = qHTS assay to identify small molecule agonists of the AP-1 signaling pathway (AID 1159526); also: potency is read from the fitted curve at half-maximal effect
[8] = biological target: Retinoic acid receptor RXR-alpha (Homo sapiens) (UniProt P19793); test: qHTS assay to identify small molecule agonists of the RXR signaling pathway (AID 1159527); also: nearly all actives have a fitted effect of over 35% in size
Chain of Retinoic acid receptor RXR-alpha (Homo sapiens) (P19793 whole entry, looked up): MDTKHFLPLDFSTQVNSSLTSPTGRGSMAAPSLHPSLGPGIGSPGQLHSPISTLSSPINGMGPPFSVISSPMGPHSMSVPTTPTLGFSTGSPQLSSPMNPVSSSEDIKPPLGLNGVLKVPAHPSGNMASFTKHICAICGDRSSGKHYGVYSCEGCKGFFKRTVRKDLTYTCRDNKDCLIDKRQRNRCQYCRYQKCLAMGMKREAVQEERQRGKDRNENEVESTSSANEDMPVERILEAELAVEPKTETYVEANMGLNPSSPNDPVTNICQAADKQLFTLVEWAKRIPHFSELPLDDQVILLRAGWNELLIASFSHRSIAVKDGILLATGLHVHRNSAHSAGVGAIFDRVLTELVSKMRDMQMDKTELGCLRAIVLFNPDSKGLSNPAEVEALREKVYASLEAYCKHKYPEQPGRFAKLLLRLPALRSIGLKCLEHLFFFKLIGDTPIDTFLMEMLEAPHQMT
How it was run: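 Agonist mode; 9-cis retinoic acid positive control. HEK 293T UAS-bla reporter cells, 2% charcoal-stripped FBS, 16 hr compound exposure at 37 C/5% CO2. LiveBLAzer B/G FRET substrate 2 hr RT; ex 405, em 460/530 nm.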

[9] = qHTS assay to identify small molecule agonists of the RXR signaling pathway - cell viability counter screen (AID 1159529; active = well fitted curve in the direction sought with a large enough effect in the repeat runs; an effect the other way counts as inactive or inconclusive; also: series mostly up to about 77 µM; nearly all actives have a fitted effect of over 50% in size)
How it was run: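 Luminescence from CellTiter-Glo (30 min, RT) measured viability in the same wells as the beta-lactamase reporter readout. Cells: GeneBLAzer RXR-alpha HEK 293T, 2% charcoal-stripped FBS. Compound exposure 16 hr, 37 C.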

[10] = qHTS assay to identify small molecule antagonists of the retinoid-related orphan receptor gamma (ROR-gamma) signaling pathway - cell viability counter screen (AID 1159520; active = well fitted curve in the direction sought with a large enough effect in the repeat runs; an effect the other way counts as inactive or inconclusive; also: nearly all actives have a fitted effect of over 50% in size)
How it was run: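 Tet-on ROR gamma CHO cells were given compounds for 2 hr, then doxycycline hyclate at 1 uM final, and incubated 16 hr at 37 C. Viability was measured as ATP content by CellTiter-Glo luminescence.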

Measured: Potency

OCCNCc1ccccc1
inactive: [1] | [2] | [3] | [4] | [5] | [6] | [7] | [8] | [9]

COC(=O)C1=C(C)NC(COC(N)=O)=C(C(=O)OC(C)C)C1c1cccc(Cl)c1Cl (configuration not stated)
inactive: [2] | [4] | [5] | [6] | [7] | [8]
active: [3] 21.3 µM

COc1ccnc(CS(=O)c2nc3ccc(OC(F)F)cc3[nH]2)c1OC (configuration not stated)
inactive: [1] | [2] | [3] | [4] | [10] | [7] | [9]

O=C(Nc1ccc(S(=O)(=O)N2CCOCC2)cc1)c1cc(Cl)ccc1NS(=O)(=O)c1ccc(Cl)s1
inactive: [2] | [3] | [4] | [10] | [8] | [9]

CCCNCC(O)COc1ccccc1C(=O)CCc1ccccc1 (configuration not stated)
inactive: [1] | [2] | [3] | [4] | [10]

C[C@@H](c1ncncc1F)C(O)(Cn1cncn1)c1ccc(F)cc1F (some centres not stated)
inactive: [1] | [2] | [3] | [4] | [10] | [7] | [8]

O=C1OC(CN2CCOCC2)CN1/N=C/c1ccc([N+](=O)[O-])o1 (configuration not stated)
inactive: [2] | [3] | [4] | [10] | [7] | [9]

C=C(C)C(=O)OCCOCC
inactive: [1] | [2] | [3] | [4] | [10] | [8]
active: [7] 49.2 µM

COc1cc2c(cc1OC)C(C(C(=O)N(CCc1ccc(OC)c(OC)c1OC)CCc1ccc(OC)c(OC)c1OC)c1ccccc1)=NCC2 (configuration not stated)
inactive: [1] | [2] | [3] | [4] | [5] | [7] | [8] | [9]
